In the library only some 6.2% were active in any assay of this set; here they are far more common.
LASV entry inh = inhibitors of Lassa virus binding or cell entry | AID 540256 | 300,000 tested, 1.2% active | Potency, µM (top dose mostly 37.9 µM), actives largely listed as inhibitors | Lassa virus pseudotype entry inhibition, cell reporter; calls by dose curve; tested in HEK293 cells; also: nearly all actives have a fitted effect of over 50% in size
FMDV antiviral = blocks foot and mouth disease virus; FMDV antiviral cell-based qHTS; Potency, µM (top dose mostly 57.9 µM), hits mostly inhibitors; 410,000 tested, 1.2% active; calls by dose curve; tested in HEK293T cells; also: read-out not given here; nearly all actives have a fitted effect of over 45% in size
MARV entry inh = blocks Marburg virus binding to or entry into cells. 300,000 tested, 1.8% active. Marburg virus pseudotyped entry inhibition, cell reporter. Potency, µM (doses to about 37.8 µM), usual class: inhibitors. AID 540276; calls by dose curve; tested in HEK293 cells
HCMV inh = inhibitors of human cytomegalovirus; HFF cells, HCMV-luciferase reporter, 72 h; hits give low values; activity change, negative = inhibition, % at 57.5 µM; 410,000 tested, 4.5% active; in the data active = activity change below about -60%; inconclusive = no clear call, values can overlap the other calls; inactive = above about -39%
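Two-dose cell screen: HFF monolayers treated with compounds and infected with luciferase-expressing HCMV at 1 PFU/cell, 72 h at 37C, then lysed for luciferase measurement.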
Of the large screens only hits and unclear results are named; the others gave an inactive call.

O=C(Nc1ccc(OCC(F)(F)C(F)F)cc1)c1ccncc1	LASV entry inh inconclusive, FMDV antiviral inconclusive, HCMV inh -63
CN(C)c1ccc(CNC(=O)C2CCN(C(=O)c3ccc(-n4ccc5ccccc54)s3)CC2)cc1	LASV entry inh inconclusive, FMDV antiviral inconclusive (no result: MARV entry inh)
Cc1cc(NC(c2cccnc2)c2ccc3cccnc3c2O)no1 (stereo not given)	LASV entry inh inconclusive, FMDV antiviral inconclusive, MARV entry inh inconclusive, HCMV inh -104
Cc1ccc2onc(CNC(=O)Nc3ccccc3C#N)c2c1	LASV entry inh inconclusive (no result: MARV entry inh)
CN1/C(=N\O)c2cccc3cccc1c23	HCMV inh -60
Cc1ccc(C)c(Cn2c3ccccc3c3cnn(CC(=O)N4CCCCC4)c(=O)c32)c1	none
CC1=C(C)C(=O)C(N2CCOCC2)=CC1=O	HCMV inh -68.4 (no result: LASV entry inh)
Cc1cc(-c2nnc(SCCC(=O)Nc3ccccc3)o2)no1	HCMV inh -85
COCc1cc(=O)n2[nH]cc(-c3ccccc3)c2n1	none
Cc1cc(C2=NNC(=NCCc3ccccc3)SC2)c(C)n1-c1c(C)n(C)n(-c2ccccc2)c1=O	none
O=C(c1cccs1)N1CCC(c2nc3c(nnn3Cc3ccccc3Cl)c(=O)[nH]2)CC1	LASV entry inh 7.94µM
COc1ccc(C(=O)Nn2c(SCC(=O)NC3CCCCC3)nc3ccccc3c2=O)cc1	LASV entry inh inconclusive, FMDV antiviral 13µM, MARV entry inh inconclusive
CCOC(=O)Cc1c(C)nc2c(-c3ccc(Cl)cc3)c(C(F)(F)F)nn2c1C	FMDV antiviral inconclusive
N#Cc1ccc2nc(-c3ccc(CN4CCC(n5cc(-c6ccccc6)[nH]c5=O)CC4)cc3)c(-c3ccccc3)nc2c1	HCMV inh -99 (no result: LASV entry inh, FMDV antiviral, MARV entry inh)
Cc1c(C(=O)Nc2ccc(-n3cnnn3)cc2)oc2ccccc12	HCMV inh -65 (no result: FMDV antiviral)
O=S(=O)(Nc1cccc(-c2ccc(N3CCCCC3)nn2)c1)c1cccs1	none (no result: MARV entry inh)
CCn1cc2nc(SCc3cc(C)ccc3C)n(CCc3ccccc3)c(=O)c2n1	LASV entry inh 4µM, HCMV inh -86 (no result: MARV entry inh)
CCOc1ccc(-c2cc(C(=O)Oc3ccc(C#N)cc3)no2)cc1	none
O=C1CC(CC(=O)N2CC3CCCC2C3)(c2cccc(F)c2)C(=O)N1Cc1cccnc1 (stereo not given)	none (no result: LASV entry inh, MARV entry inh, HCMV inh)
C[C@@H]1Cc2ccccc2N1NC(=O)c1ccc(Cl)c(S(N)(=O)=O)c1	none (no result: LASV entry inh, FMDV antiviral, HCMV inh)
CN(Cc1ccccc1)C(=O)c1ncn(C)c1C(=O)N(C)Cc1ccccc1	none (no result: LASV entry inh, MARV entry inh)
O=C(NCc1ccc(F)cc1)c1ccc(N2CCc3ccccc32)c([N+](=O)[O-])c1	LASV entry inh 18µM, FMDV antiviral inconclusive, MARV entry inh inconclusive, HCMV inh inconclusive
COc1ccc(CCNS(=O)(=O)c2cc(-c3cc(C)no3)ccc2OC)cc1OC	HCMV inh inconclusive (no result: MARV entry inh)
CCCCNC(=S)NCC(c1ccccc1)c1c[nH]c2ccccc12 (stereo not given)	LASV entry inh inconclusive, MARV entry inh inconclusive, HCMV inh inconclusive
CCn1c(/C=C2/C(=O)N(C)c3ccccc32)nc2ccccc2c1=O	LASV entry inh inconclusive, FMDV antiviral inconclusive
COC(=O)c1ccc(COc2ccccc2/C=C(\C#N)C(=O)Nc2c(C)cc(C)cc2C)cc1	LASV entry inh inconclusive, FMDV antiviral inconclusive, MARV entry inh inconclusive, HCMV inh -93
CCOc1cc(NS(=O)(=O)c2ccc(NC(C)=O)cc2)c(OCC)cc1NC(=O)c1cccs1	HCMV inh -79
CCC(C)CN1C(=O)NC(c2ccccc2)C(C(=O)OC)=C1C (stereo not given)	LASV entry inh inconclusive (no result: FMDV antiviral, HCMV inh)
Cc1nn(Cc2ccccc2)c(Cl)c1C(=O)OC(C)C(=O)Nc1ccc(F)cc1Cl (stereo not given)	LASV entry inh 3.2µM, MARV entry inh 13µM, HCMV inh -65
CCc1ccc2occ(CC(=O)Nc3sc4c(c3C(=O)OC)CCC4)c2c1	LASV entry inh inconclusive, MARV entry inh inconclusive
CS(=O)(=O)c1ccc(C(=O)N2CCN(Cc3ccccc3)CC2)cc1	HCMV inh inconclusive
COc1ccccc1-c1csc(C(NC(C)=O)c2ccccc2)n1 (stereo not given)	HCMV inh -78.9 (no result: LASV entry inh, MARV entry inh)
CN1CCN(Cc2cccc(Oc3ccc(Cl)cc3)c2)CC1	MARV entry inh inconclusive, HCMV inh -60.8 (no result: FMDV antiviral)
O=C(c1cnccn1)N1CCC2(CCCN(c3cccc(-c4ccccc4)c3)C2)CC1	none (no result: LASV entry inh, MARV entry inh, HCMV inh)
Cc1ccc(N2CCN(C(C(=O)Nc3c(C)cccc3C)c3ccccc3OC(F)(F)F)CC2)cc1 (stereo not given)	none (no result: LASV entry inh, MARV entry inh)
Cc1ccnc(NC(=O)c2oc3ccccc3c2C)c1	LASV entry inh 3.5µM, MARV entry inh inconclusive
